From the supplement of paper PMC13380429

Key:
[1] = system: Vero E6 infected with SARS-CoV-2; assay: morphology score (similarity to uninfected cells); higher = more like uninfected cells; conditions: 24 h
[2] = system: Vero E6 infected with SARS-CoV-2; assay: SARS-CoV-2 infection rate relative to infected DMSO; higher = more infection, active = 60 or less; conditions: 24 h

Structure (SMILES)	morphology score [1]	SARS-CoV-2 infection rate [2]
Oc1ccc(C(O)CNCCCCCCNCC(O)c2ccc(O)c(O)c2)cc1O (stereo not drawn) [hexoprenaline] (10 µM)	0.0624	116% (inactive)
CCOc1ccc(-n2c([C@@H](C)N(Cc3cccnc3)C(=O)Cc3ccc(OC(F)(F)F)cc3)nc3ncccc3c2=O)cc1 (racemic) (10 µM)	0.181	98.8% (inactive)
Cc1ccccc1C(=O)Nc1ccc(C(=O)N2CCCC(O)c3cc(Cl)ccc32)c(C)c1 (stereo not drawn) [tolvaptan] (10 µM)	0.0857	120% (inactive)
C[C@H]1CC[C@H](n2c3cnccc3c3cnc(Nc4ccc5c(n4)CCN(C(=O)CO)C5)nc32)CC1 (10 µM)	0.0031	110% (inactive)
CNC1CCCN(c2c(F)cc3c(=O)c(C(=O)O)cn(C4CC4)c3c2OC)C1 (stereo not drawn) [balofloxacin] (10 µM)	-0.103	104% (inactive)
OC[C@H]1O[C@@H](n2cnc3c(NC4CCCC4)ncnc32)[C@H](O)[C@@H]1O [N6-cyclopentyladenosine] (10 µM)	-0.0139	109% (inactive)
Cc1ccc(-c2cc(C(F)(F)F)nn2-c2ccc(S(N)(=O)=O)cc2)cc1 [celecoxib] (10 µM)	0.193	102% (inactive)
COc1ncc2cc(C(=O)Nc3cc(C(=O)NCc4cccc(Cl)c4)ccc3Cl)c(=O)[nH]c2n1 (10 µM)	-0.0693	110% (inactive)
CN[C@H](CNC(=O)N1CCC[C@@H]([C@@H](OCCNC(=O)OC)c2cccc(Cl)c2)C1)C[C@H]1CCCOC1 (10 µM)	-0.0283	105% (inactive)
